Data reported in PubChem BioAssay (Tox21).
Results filed as inconclusive are left out. Entries that show only a call come without a potency. Activity calls are given as the source filed them. Unless noted, calls follow the shape of the full dose curve.

How the values were obtained:
[1] = qHTS assay to identify small molecule agonists of the peroxisome proliferator-activated receptor delta (PPARd) signaling pathway - cell viability counter screen (AID 743211; active = well fitted curve in the direction sought with a large enough effect in the repeat runs; an effect the other way counts as inactive or inconclusive; also: nearly all actives have a fitted effect of over 55% in size)
In short: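 Viability of GeneBLAzer PPARd UAS-bla HEK293H cells was assessed after 17 h compound incubation at 37C, using CellTiter-Glo reagent added after the reporter read and luminescence recorded 30 min later.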

[2] = target: Peroxisome proliferator-activated receptor delta (Homo sapiens) (UniProt Q03181); assay: qHTS assay to identify small molecule agonists of the peroxisome proliferator-activated receptor delta (PPARd) signaling pathway (AID 743212);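 also: HEK293H cells with PPARd UAS beta-lactamase reporter GeneBLAzer system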
In short: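 Beta-lactamase reporter read by fluorescence (LiveBLAzer B/G FRET, 2 h, room temperature). Test agents, in DMSO, incubated at 37 C with PPARd-bla HEK293H cells.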

[3] = qHTS assay to identify small molecule antagonists of the peroxisome proliferator-activated receptor delta (PPARd) signaling pathway - cell viability counter screen (AID 743213; active = well fitted curve in the direction sought with a large enough effect in the repeat runs; an effect the other way counts as inactive or inconclusive; also: nearly all actives have a fitted effect of over 50% in size)
In short: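 Viability counter-screen, qHTS format: PPARd-bla HEK293H, L165041 300 nM final, 17 h compound exposure at 37 C, CellTiter-Glo luminescence after 30 min RT.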

[4] = target: Peroxisome proliferator-activated receptor delta (Homo sapiens) (UniProt Q03181); assay: qHTS assay to identify small molecule antagonists of the peroxisome proliferator-activated receptor delta (PPARd) signaling pathway (AID 743215; active = well fitted inhibition curve with a large enough effect in the signal ratio in the repeat runs, not every such curve was filed as active; the % refers to the signal ratio;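 also: cells stimulated with agonist L165041 at 300 nM final during compound exposure; series mostly up to about 62 µM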)
In short: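 Plated HEK293H PPARd-bla cells rested 5 h at 37 C and 5% CO2. Compound, then agonist L165041 at 300 nM final, was added; 17 h at 37 C followed. Substrate loading, 2 h room temperature, fluorescence measured.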

[5] = target: Bile acid receptor (Homo sapiens) (UniProt Q96RI1); assay: qHTS assay to identify small molecule antagonists of the farnesoid-X-receptor (FXR) signaling pathway (AID 743217; active = well fitted inhibition curve with a large enough effect in the signal ratio in the repeat runs, not every such curve was filed as active; the % refers to the signal ratio)
In short: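 Screen of the Tox21 10K library in quantitative HTS format using FXR-UAS-bla HEK 293T reporter cells. Agonist chenodeoxycholic acid, 50 uM final, added with compounds; 16 h incubation at 37 °C; beta-lactamase FRET fluorescence measured.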

[6] = target: Bile acid receptor (Homo sapiens) (UniProt Q96RI1); assay: qHTS assay to identify small molecule agonists of the farnesoid-X-receptor (FXR) signaling pathway (AID 743220; active = well fitted activation curve with a large enough effect in the signal ratio in the repeat runs, not every such curve was filed as active; the % refers to the signal ratio)
In short: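 FXR-UAS-bla HEK 293T cells carrying a UAS-driven beta-lactamase reporter were plated for 5 h at 37C/5% CO2, then exposed to DMSO-dissolved Tox21 10K compounds for 16 h at 37C. A LiveBLAzer B/G FRET substrate was loaded for 2 h at room temperature before fluorescence reading.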

[7] = qHTS assay to identify small molecule antagonists of the farnesoid-X-receptor (FXR) signaling pathway - cell viability counter screen (AID 743221; active = well fitted cell-killing curve with a large enough effect in the repeat runs, not every such curve was filed as active; also: nearly all actives have a fitted effect of over 50% in size)
In short: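 Quantitative HTS of the Tox21 10K library run in parallel with the beta-lactamase reporter read. HEK 293T cells carrying a UAS-driven bla reporter got compound and 50 uM CDCA (final) for 16 h; ATP-based luminescence followed.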

[8] = qHTS assay to identify small molecule agonists of the vitamin D receptor (VDR) signaling pathway - cell viability counter screen (AID 743224; active = well fitted curve in the direction sought with a large enough effect in the repeat runs; an effect the other way counts as inactive or inconclusive; also: series mostly up to about 63 µM; nearly all actives have a fitted effect of over 50% in size)
In short: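 Compounds were pin-transferred onto VDR-bla cells plated 4 h earlier; following 16 h incubation at 37C, cell viability was quantified by CellTiter-Glo luminescence after 30 min at room temperature.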

[9] = qHTS assay to identify small molecule agonists of the NFkB signaling pathway (AID 1159509; active = well fitted curve in the direction sought with a large enough effect in the signal ratio in the repeat runs, not every such curve was filed as active; the % refers to the signal ratio; also: series mostly up to about 61 µM)
In short: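 Beta-lactamase reporter assay run in quantitative high-throughput format on an NF-kB-responsive ME-180 line, with 5 hr compound treatment and a FRET-based blue/green fluorescence readout.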

[10] = qHTS assay to identify small molecule agonists of the NFkB signaling pathway - cell viability counter screen (AID 1159515); also: series mostly up to about 61 µM; nearly all actives have a fitted effect of over 55% in size
In short: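 Parallel cytotoxicity counter screen in ME-180 cells carrying an NFkB-response-element beta-lactamase reporter, 2,000 cells/well. Compound exposure lasted 5 hr at 37 C, 5% CO2. Cell viability was quantified by CellTiter-Glo luminescence.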

[11] = qHTS assay to identify small molecule agonists of the endoplasmic reticulum stress response signaling pathway (AID 1159516; active = well fitted activation curve with a large enough effect in the signal ratio in the repeat runs, not every such curve was filed as active; the % refers to the signal ratio)
In short: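 Using a HeLa line with an ESRE-driven beta-lactamase gene, agonist activity was measured by FRET substrate fluorescence (460 and 530 nm emission) after cells were treated with compounds for 5 hr at 37 C and 5% CO2.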

[12] = qHTS assay to identify small molecule agonists of the endoplasmic reticulum stress response signaling pathway - cell viability counter screen (AID 1159517);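 also: HeLa cells carrying an ER stress response element beta-lactamase reporter; series mostly up to about 61 µM; nearly all actives have a fitted effect of over 50% in size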
In short: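 Cytotoxicity of test compounds toward ESRE-bla HeLa cells was assessed after 5 hr exposure. The luminescent CellTiter-Glo signal was measured 30 min after reagent addition.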

[13] = qHTS assay to identify small molecule antagonists of the retinoid-related orphan receptor gamma (ROR-gamma) signaling pathway - cell viability counter screen (AID 1159520; active = well fitted curve in the direction sought with a large enough effect in the repeat runs; an effect the other way counts as inactive or inconclusive; also: nearly all actives have a fitted effect of over 50% in size)
In short: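 Tet-on ROR gamma CHO cells (1,000/well) were plated 4 hr, given compounds in DMSO for 2 hr at 37 C, then induced with 1 uM final doxycycline for 16 hr. Viability was read as ATP by CellTiter-Glo luminescence after 30 min.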

[14] = qHTS assay to identify small molecule agonists of the AP-1 signaling pathway - cell viability counter screen (AID 1159525); also: nearly all actives have a fitted effect of over 55% in size
In short: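 Each titration point was normalised to DMSO and tetra n-octyl ammonium bromide controls. The read was Cell Titer Glo luminescence after 30 min at RT, following 5 h compound exposure of ME-180 AP-1-bla cells at 37 °C.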

[15] = qHTS assay to identify small molecule agonists of the AP-1 signaling pathway (AID 1159526)
[16] = qHTS assay to identify small molecule agonists of the farnesoid-X-receptor (FXR) signaling pathway - cell viability counter screen (AID 743218; active = well fitted curve in the direction sought with a large enough effect in the repeat runs; an effect the other way counts as inactive or inconclusive; also: nearly all actives have a fitted effect of over 45% in size)
In short: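 Viability of FXR-bla HEK 293T cells is measured by ATP-based CellTiter-Glo luminescence following 16 h compound treatment at 37 C and a prior 2 h room-temperature beta-lactamase substrate step.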

[17] = qHTS assay to identify small molecule antagonists of the vitamin D receptor (VDR) signaling pathway - cell viability counter screen (AID 743225; active = well fitted curve in the direction sought with a large enough effect in the repeat runs; an effect the other way counts as inactive or inconclusive; also: nearly all actives have a fitted effect of over 50% in size)
In short: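 Cells (VDR-UAS-bla HEK 293T) are plated, rested 4 h at 37C, dosed with compound and 3 nM final 1-alpha,25-dihydroxy vitamin D3, and incubated 16 h. Viability is taken from CellTiter-Glo luminescence in the reporter wells.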

[18] = target: Vitamin D3 receptor (Homo sapiens) (UniProt P11473); assay: qHTS assay to identify small molecule agonists of the vitamin D receptor (VDR) signaling pathway (AID 743222)
In short: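 Fluorescence from cleaved LiveBLAzer B/G FRET substrate served as readout. VDR-bla cells had been treated 16 h at 37C with test compounds in DMSO, following a 4 h settling period, and substrate was loaded for 2 h at RT.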

[19] = target: Vitamin D3 receptor (Homo sapiens) (UniProt P11473); assay: qHTS assay to identify small molecule antagonists of the vitamin D receptor (VDR) signaling pathway (AID 743223; active = well fitted inhibition curve with a large enough effect in the signal ratio in the repeat runs, not every such curve was filed as active; the % refers to the signal ratio)
In short: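 Fluorescence from LiveBLAzer B/G FRET substrate, read after 2 h at room temperature, reflects beta-lactamase reporter activity in VDR-bla cells treated 16 h at 37C with compounds and agonist 1alpha,25-dihydroxyvitamin D3 (3 nM final).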

[20] = target: Nuclear receptor ROR-gamma (Homo sapiens) (UniProt P51449); assay: qHTS assay to identify small molecule antagonists of the retinoid-related orphan receptor gamma (ROR-gamma) signaling pathway (AID 1159521; active = well fitted curve in the direction sought with a large enough effect in the repeat runs; an effect the other way counts as inactive or inconclusive; also: nearly all actives have a fitted effect of over 50% in size; also: potency is read from the fitted curve at half-maximal effect)
In short: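 RORγ antagonism is scored from reduced reporter luminescence in Tet-on CHO cells. Induction used 1 uM final doxycycline hyclate for 16 h at 37 C, following a 2 h compound exposure.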

Sequence of Bile acid receptor (Homo sapiens) (Q96RI1 whole entry, looked up): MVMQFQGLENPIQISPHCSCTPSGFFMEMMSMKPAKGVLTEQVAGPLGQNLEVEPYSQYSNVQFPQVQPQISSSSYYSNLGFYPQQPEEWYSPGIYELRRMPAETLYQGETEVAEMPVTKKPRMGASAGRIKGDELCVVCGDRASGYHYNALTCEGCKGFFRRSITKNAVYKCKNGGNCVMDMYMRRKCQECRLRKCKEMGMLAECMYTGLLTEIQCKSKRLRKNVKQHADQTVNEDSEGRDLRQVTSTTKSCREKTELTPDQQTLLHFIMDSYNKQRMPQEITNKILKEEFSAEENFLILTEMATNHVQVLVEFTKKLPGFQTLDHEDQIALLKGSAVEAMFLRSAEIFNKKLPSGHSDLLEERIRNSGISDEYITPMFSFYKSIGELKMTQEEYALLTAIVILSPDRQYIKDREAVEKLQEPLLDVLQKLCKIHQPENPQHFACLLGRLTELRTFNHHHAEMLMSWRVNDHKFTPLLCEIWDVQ
Sequence of Peroxisome proliferator-activated receptor delta (Homo sapiens) (Q03181 whole entry, looked up): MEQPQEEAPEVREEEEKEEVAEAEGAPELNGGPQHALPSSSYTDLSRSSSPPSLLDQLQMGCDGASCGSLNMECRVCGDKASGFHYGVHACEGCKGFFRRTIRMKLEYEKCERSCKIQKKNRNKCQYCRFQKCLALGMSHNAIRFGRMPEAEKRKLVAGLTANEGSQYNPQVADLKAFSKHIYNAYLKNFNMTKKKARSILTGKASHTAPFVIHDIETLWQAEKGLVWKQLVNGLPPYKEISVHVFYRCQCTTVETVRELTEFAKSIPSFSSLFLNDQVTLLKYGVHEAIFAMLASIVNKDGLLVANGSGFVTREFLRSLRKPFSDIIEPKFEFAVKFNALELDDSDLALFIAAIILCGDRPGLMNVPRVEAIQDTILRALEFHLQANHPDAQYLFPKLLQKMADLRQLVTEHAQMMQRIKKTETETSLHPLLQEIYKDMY
Sequence of Vitamin D3 receptor (Homo sapiens) (P11473 whole entry, looked up): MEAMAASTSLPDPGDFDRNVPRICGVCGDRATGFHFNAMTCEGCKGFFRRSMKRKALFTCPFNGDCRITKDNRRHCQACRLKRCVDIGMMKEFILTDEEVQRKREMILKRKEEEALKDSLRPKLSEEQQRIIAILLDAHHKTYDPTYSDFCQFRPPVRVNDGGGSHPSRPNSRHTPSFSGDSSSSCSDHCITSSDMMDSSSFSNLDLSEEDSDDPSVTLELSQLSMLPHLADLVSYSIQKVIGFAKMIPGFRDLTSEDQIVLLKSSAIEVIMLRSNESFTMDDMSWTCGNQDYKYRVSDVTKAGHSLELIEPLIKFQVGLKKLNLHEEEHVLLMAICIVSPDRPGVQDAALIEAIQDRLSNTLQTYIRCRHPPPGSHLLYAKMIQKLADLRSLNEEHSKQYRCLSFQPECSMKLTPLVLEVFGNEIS

## N#CC(Cl)(Cl)Cl
[1]
  Potency: inactive
[2]
  outcome: inactive
[3]
  outcome: inactive
[4]
  outcome: inactive
[5]
  Potency: inactive
[6]
  outcome: inactive
[7]
  outcome: inactive
[8]
  Potency: inactive
[9]
  outcome: inactive
[10]
  outcome: inactive
[11]
  outcome: inactive
[12]
  Potency: inactive
[13]
  Potency: inactive
[14]
  Potency: inactive
[15]
  outcome: inactive

## CCN(CC)CCOC(=O)C(C)(c1ccccc1)c1ccccc1
[1]
  Potency: inactive
[2]
  outcome: inactive
[3]
  outcome: inactive
[4]
  outcome: inactive
[16]
  Potency: inactive
[7]
  outcome: inactive
[8]
  Potency: inactive
[17]
  outcome: inactive
[9]
  outcome: inactive
[10]
  outcome: inactive
[11]
  outcome: inactive
[12]
  Potency: inactive
[13]
  Potency: inactive
[14]
  Potency: inactive
[15]
  outcome: inactive

## COC(=O)c1ccccc1S(=O)(=O)NC(=O)N(C)c1nc(C)nc(OC)n1
[1]
  Potency: inactive
[2]
  outcome: inactive
[4]
  outcome: inactive
[5]
  Potency: inactive
[16]
  Potency: inactive
[6]
  outcome: inactive
[7]
  outcome: inactive
[8]
  Potency: inactive
[17]
  outcome: inactive
[9]
  outcome: inactive
[10]
  outcome: inactive
[11]
  outcome: inactive
[12]
  Potency: inactive
[13]
  Potency: inactive
[14]
  Potency: inactive
[15]
  outcome: inactive

## Cc1cc(C)nc(Nc2ccccc2)n1
[1]
  Potency: inactive
[2]
  outcome: inactive
[4]
  outcome: inactive
[16]
  Potency: inactive
[7]
  outcome: inactive
[18]
  outcome: inactive
[19]
  outcome: inactive
[8]
  Potency: inactive
[9]
  outcome: inactive
[10]
  outcome: inactive
[11]
  outcome: inactive
[12]
  Potency: inactive
[13]
  Potency: inactive
[14]
  Potency: inactive
[15]
  outcome: inactive

## COc1cccc(C(=O)NN(C(=O)c2cc(C)cc(C)c2)C(C)(C)C)c1C
[1]
  Potency: inactive
[2]
  outcome: inactive
[4]
  outcome: inactive
[7]
  outcome: inactive
[18]
  outcome: inactive
[19]
  outcome: inactive
[8]
  Potency: inactive
[9]
  outcome: inactive
[10]
  outcome: inactive
[11]
  outcome: inactive
[12]
  Potency: inactive
[13]
  Potency: inactive
[14]
  Potency: inactive
[15]
  outcome: inactive

## CC(C)CP(=S)(S)CC(C)C
[1]
  Potency: inactive
[5]
  Potency: inactive
[7]
  outcome: inactive
[17]
  outcome: inactive
[9]
  outcome: inactive
[10]
  outcome: inactive
[11]
  outcome: inactive
[12]
  Potency: inactive
[13]
  Potency: inactive
[20]
  Potency: 24.3 µM (active)

## CNNC
[1]
  Potency: inactive
[3]
  outcome: inactive
[5]
  Potency: inactive
[16]
  Potency: inactive
[6]
  outcome: inactive
[7]
  outcome: inactive
[18]
  outcome: inactive
[8]
  Potency: inactive
[9]
  outcome: inactive
[10]
  outcome: inactive
[11]
  outcome: inactive
[12]
  Potency: inactive
[13]
  Potency: inactive
[20]
  Potency: inactive

## CC(C)[N+](=O)[O-]
[1]
  Potency: inactive
[2]
  outcome: inactive
[3]
  outcome: inactive
[4]
  outcome: inactive
[5]
  Potency: inactive
[16]
  Potency: inactive
[6]
  outcome: inactive
[7]
  outcome: inactive
[18]
  outcome: inactive
[19]
  outcome: inactive
[8]
  Potency: inactive
[17]
  outcome: inactive
[9]
  outcome: inactive
[10]
  outcome: inactive
[11]
  outcome: inactive
[12]
  Potency: inactive
[13]
  Potency: inactive
[14]
  Potency: inactive
[15]
  outcome: inactive

## Cc1nc(N)nc(N)n1
[1]
  Potency: inactive
[2]
  outcome: inactive
[4]
  outcome: inactive
[16]
  Potency: inactive
[7]
  outcome: inactive
[18]
  outcome: inactive
[19]
  outcome: inactive
[8]
  Potency: inactive
[17]
  outcome: inactive
[9]
  outcome: inactive
[10]
  outcome: inactive
[11]
  outcome: inactive
[12]
  Potency: inactive
[13]
  Potency: inactive
[14]
  Potency: inactive
[15]
  outcome: inactive

## CSc1nc(N=[N+]=[N-])nc(NC(C)C)n1
[1]
  Potency: inactive
[2]
  outcome: inactive
[16]
  Potency: inactive
[7]
  outcome: inactive
[18]
  outcome: inactive
[19]
  outcome: inactive
[8]
  Potency: inactive
[17]
  outcome: inactive
[9]
  outcome: inactive
[10]
  outcome: inactive
[11]
  outcome: inactive
[12]
  Potency: inactive
[13]
  Potency: inactive
[20]
  Potency: inactive
[15]
  outcome: inactive
